Test results as given in PubChem BioAssay AID588 (National Center for Advancing Translational Sciences (NCATS), 2007).
The campaign covered roughly 59,000 compounds. About 25 (0.04%) were called active. The rule behind the calls is not given here. Shown is part of a subset that was picked to be rich in actives.

Experiment: qHTS Assay for Spectroscopic Profiling in Resorufin Spectral Region
Details: Compound fluorescence, resorufin region 547/598 nm, buffer
Text: NIH Molecular Libraries Screening Centers Network [MLSCN] NIH Chemical Genomics Center [NCGC] […] Occasionally, the artifactual effect may originate from the compound#s own spectral or other biophysical properties which generally tend to track its assay concentration. Pre-screening/profiling the library with respect to the compounds# spectral properties should help one exclude false positives early on. While the most informative fluorescent profiling data set is obtained by performing a full excitation and emission scan of each well by using a monochromator-based plate reader, such an approach is practical only on a very limited scale as scanning each well requires long time. An alternative approach, applied here, is to perform plate reader scans using selected excitation and emission wavelength pairs to generate a multidimensional relational database that correlates compound concentration and the respective relative fluorescence intensity at a given wavelength set. A standard curve of resorufin present on each plate as six-point concentration series, was used to compute a normalized fluorescence response, termed dye-equivalent concentration, for each compound at each concentration.
NCGC Assay Protocol Summary: Buffer: 100 mM Tris buffer, pH 8.0 Dye standard plate: The wells in columns 1 through 4 of a Kalypsys polypropylene 1536-well compound plate were filled with standard solutions of fluorophore corresponding to the spectral region of interest. Solutions of resorufin were placed in the following wells: M1, N1: 3 mM, M2, N2: 300 uM, M3, N3: 30 uM, M4, N4: zero (DMSO), O1, P1: 3 uM, O2, P2: […], O3, P3: 300 nM, O4, P4: zero (DMSO). Assay Steps: Six uL of buffer were dispensed to 1536-well Greiner black plates. Compounds and dye standards (23 nL) were transferred via Kalypsys PinTool. The plates were incubated for 15 min at room temperature, and then read on ViewLux (Perkin-Elmer) High-throughput CCD imager using 547 nm and 598 nm excitation and emission filter set. Keywords: NIH Roadmap, MLSCN, MLI, MLSMR, qHTS, NCGC, Resorufin, Fluorescent Profiling.

Max dye-equivalent concentration, inactive:
Cc1nc2ccc(S(=O)(=O)NCC(=O)O)cc2s1, CCCCOc1ccc(C(C)(O)CCN2CCOCC2)cc1 (centres undefined), O=C(c1ccc2c(c1)C(=O)N(c1ccc(Cl)cc1)C2=O)N1CCN(c2ccccn2)CC1, COc1ccc(CCn2c(NCCCN3CCOCC3)nc3c2c(=O)[nH]c(=O)n3C)cc1, Cc1ccc(C(C)C)c(OCc2nnc(SCC(=O)Nc3nccs3)n2C)c1, Cc1ccc(C(=O)NCC(=O)O)cc1S(=O)(=O)N1CCCCC1, CCN(c1ccccc1)S(=O)(=O)c1cccc(C(=O)O)c1, COCCNc1ncnc2ccc(-c3ccccc3CN(C)C)cc12, COc1cccc2cc(C(=O)N(C)C)c(=O)oc12, Cc1cnc(CNc2cc(-c3c(C)noc3C)ncn2)cn1, CC(CCO)Nc1nc2c([nH]1)c(=O)n(C)c(=O)n2C (centres undefined), CCCCc1cc(=O)oc2cc(C)cc(OCc3nn[nH]n3)c12, COc1ccc2c(CC(=O)Nc3nnc(C4CC4)s3)coc2c1, Cc1nc2cnc(N3CCN(C)CC3)nc2n(CCC#N)c1=O, Cc1cccc(C)c1NC(=O)CCCSc1nnc(-c2ccco2)n1-c1ccccc1, CCCCNC(=O)c1ccccc1NC(=O)c1ccccc1N(C)S(C)(=O)=O, Nc1ccc2[nH]cc(CCC(=O)O)c2c1, CCOC(=O)CSc1nc2c(sc(=S)n2CCc2ccccc2)c(=O)n1Cc1ccco1, COc1ncc2nc(-c3ccc(Cl)cc3)c(=O)n(C)c2n1, NS(=O)(=O)c1cc(Cl)c(Cl)c(S(N)(=O)=O)c1, COc1ccccc1N1CCN(C(=O)c2c(-c3c(Cl)cccc3Cl)noc2C)CC1, Cc1cc(C(F)(F)F)c(C#N)c(SCC(=O)NC2CC2)n1, Cc1nc(NC(CC(C)C)C(=O)O)c2nc(C)oc2n1 (centres undefined), COCCNc1ccnc(-c2cccc(NS(C)(=O)=O)c2)n1, CN1CCN2c3ccccc3Cc3ccccc3[C@@H]2C1, CCOC(=O)N1CCN(C(=O)Cc2ccc(-n3c(=S)[nH]c4ccccc4c3=O)cc2)CC1, COc1ccc(CC(NC(C)=O)C(=O)NC2CCN(C(=O)Nc3ccc(C#N)cc3)CC2)cc1OC (centres undefined), Cn1c(=NC(=O)c2cnccn2)sc2ccccc21, COc1cccc(Cn2c(=O)c(-c3cc(F)cc(F)c3)nc3cnc(OC)nc32)c1, COc1ccc(Cc2nnnn2CC(=O)O)cc1, CCOc1ccc(Cn2c(SCCCCC#N)nc3c2c(=O)n(C)c(=O)n3C)cc1OCC, CC1(CCC(=O)OC2CCCCC2)OCCO1, O=C(COc1ccc2c3c(c(=O)oc2c1)CCC3)NC1CCCCC1, CCOC(=O)Nc1ccc2c(c1)N(C(=O)CN1CCN3CCCC3C1)c1ccccc1CC2 (centres undefined), O=c1c(-c2ccc(F)cc2)nc2cncnc2n1-c1ccccc1, CCOCCCN1C(=O)CN(C2CCCCC2)C(=O)C1c1ccc(OCC)c(OC)c1 (centres undefined), COc1ccc(-n2ncc3c(N4CCc5ccccc54)ncnc32)cc1, O=C(CSc1nc2ccccc2o1)N1CCN(c2ccccc2)CC1, CO[C@@H]1/C=C\O[C@]2(C)Oc3c(C)c(O)c4c(O)c(c(CN(C)C)c(O)c4c3C2=O)NC(=O)/C(C)=C\C=C[C@@H](C)[C@@H](O)[C@H](C)[C@@H](O)[C@H](C)[C@H](OC(C)=O)[C@@H]1C, COc1ccc(-n2c(=O)c(-c3cn(C)c4ccccc34)nc3cnc(OC)nc32)cc1, Cn1c(SCc2c(F)cccc2Cl)nnc1-c1cnccn1, CCN(CC)P(=O)(C(NC(=O)OC)C(F)(F)C(F)(F)C(F)(F)C(F)F)N(CC)CC (centres undefined), O=c1[nH]nc(CSCc2ccccc2Cl)[nH]1, Cc1c(C(=O)CN2CCOCC2)[nH]c2ccccc12, Cc1ccc(CNC(=O)C2CC(=O)N(C3CCCCCCC3)C2)cc1 (centres undefined), Cn1c(-c2ccc(C(=O)c3ccccc3)s2)nc2ccccc21, COCCNC(=O)C(c1ccc(C)o1)N(Cc1cccs1)C(=O)c1snc(C(N)=O)c1N (centres undefined), CCc1c(C)nc2ncnn2c1N1CCC(C(=O)NCc2ccc3c(c2)OCO3)CC1, COc1cccc(C(=O)c2cc3ccc(O)cc3oc2=O)c1, C=CCn1c(SCc2nnc(-c3ccccc3)o2)nnc1C(O)c1ccccc1 (centres undefined), CS(=O)(=O)Nc1cccc(-c2cncnc2Nc2ccccc2)c1, COCCn1c(=O)c(-c2cccc(F)c2)nc2cncnc21, C[C@@H]1C[C@H]2[C@@H]3C[C@H](F)C4=CC(=O)C=C[C@@]4(C)[C@]3(F)[C@H](O)C[C@]2(C)[C@@]1(O)C(=O)CO, COc1ccc2[nH]c3ccc(OC)cc3c2c1
